The text below walks through data of PubChem BioAssay (NCI).

Test in all cases: NCI-60 one-dose screen, 48 h (100 = growth as untreated, 0 = no growth, -100 = all killed)
What all share (conditions): 10 µM unless noted

The test system of assay [1] is NCI-H23 lung.
Assay [2] has as its system NCI-H226 lung.
In assay [3] the test system is NCI-H322M lung.
The subject of assay [4] is HOP-62 NSCLC.
The subject of assay [5] is NCI-H460 lung.
Assay [6] has as its system HOP-92 NSCLC.
The test system of assay [7] is NCI-H522 lung.
Assay [8] deals with A549/ATCC NSCLC.
The test system of assay [9] is 786-0 renal.
Assay [10] has as its system COLO 205 colon.
Assay [11] deals with DU-145 prostate.
In assay [12] the test system is K-562 leukemia.
The test system of assay [13] is MALME-3M melanoma.
Assay [14] concerns MDA-MB-231 breast.
Assay [15] deals with RXF 393 renal.
In assay [16] the test system is SF-268 CNS.
For assay [17], the system named is SF-295 CNS.
In assay [18] the test system is SF-539 CNS.
In assay [19] the test system is UACC-257 melanoma.
Assay [20] deals with M14 melanoma.

The panel holds about 83,000 compounds, 20% with a hit somewhere; the sample as a whole holds those more often.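 Step 1: grow cells in 96-well plates. Step 2: add test compound at a single concentration. Step 3: incubate 48 h. Step 4: record percent growth.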 Values without a mark were called inactive. Calls of active or inactive are those of the source. The calls were made as follows: active = growth percent below 10; inactive = the rest.

As for `CN(C)c1ccc(-c2ccc3[nH]c(=O)nc(-c4ccc(F)cc4)c3c2)cn1`, the growth was 56.2% in assay [1]; 68.3% in [2]; 68.2% in assay [3]; 48.2% in assay [4]; 21.6% in [5]; 56.1% in [6]. Moreover, the growth in assay [7] is 14.9%; in assay [8], 39.6%; in [9], 30.4%; in assay [10] it was 39.6%; in assay [11], 51.6%; in [12] it was 11.9%. The growth in [13] is 64.4%; in [14] it was 47.7%; in [15] it was 41.5%; in assay [16], 45.5%; in [17], 21.5%; in [18], 24.2%. Besides, the growth is 54.4% in assay [19] and 22.7% in assay [20].
As for `Nc1c(C(=O)Nc2ccccc2Cl)sc2nc3c(cc12)CN(Cc1ccccc1)CC3`, the growth in assay [1] was 103%; in assay [2], 91.5%; in assay [3], 92.4%; in [4], 104%; in assay [5], 93.4%; in assay [6], 109%. Also, the growth is 88.2% in [7]; 112% in [8]; 99% in assay [9]; 95.5% in assay [10]; 94% in assay [11]; 99% in assay [12]. In addition, the growth is 75.5% in assay [13]; 105% in assay [14]; 110% in assay [15]; 81.5% in [16]; 100% in [17]; 102% in assay [18]. Also, the figures for the growth in assay [19] and in [20] were 128% and 107%, respectively.
Take `Nc1c(C(=O)Nc2cccc3ccccc23)sc2nc3c(cc12)COCC3`: the growth is 63.1% in [1]; 98% in [2]; 82.4% in assay [3]; 39.9% in [4]; 31.1% in assay [5]; 61.1% in assay [6]. The growth was 26.4% in assay [7]; 50.9% in [8]; 38.6% in assay [9]; 58.7% in [10]; 58.7% in assay [11]; 17.5% in [12]. Further, the growth in assay [13] is 60.8%; in assay [14] it was 53.3%; in assay [15] it was 41.4%; in [16], 56.5%; in [17], 28.9%; in assay [18] it was 30%. In addition, the growth is 54.5% in assay [19] and 35.7% in assay [20].
With `Cc1ccc(C2CC(c3ccc(Nc4nc(NCCO)nc(NCCO)n4)cc3)=NN2c2ccc(Cl)cc2)cc1` (stereo not given), the growth is 71.8% in assay [1]; 101% in [2]; 51.3% in [3]; 67.6% in assay [4]; 26.6% in assay [5]; 88.6% in assay [6]. For the same compound, the growth in [7] is 67%; in assay [8] it was 48.1%; in assay [9] it was 23.7%; in assay [10], 70.3%; in assay [11] it was 62.6%; in [12], 14.9%. The growth in assay [13] is 67.3%; in assay [14], 66.9%; in assay [15] it was -12.6% (active); in assay [16], 56.8%; in [17] it was 30.3%; in assay [18] it was 39%. Also, the growth is 75.1% in assay [19] and 61.4% in assay [20].
For `O=C1NC(SCc2ccc(F)cc2)=N/C1=C/c1cccc(OCc2ccc(Cl)cc2)c1`, the growth in assay [1] was 57.6%; in assay [2], -7.92% (active); in [3], 50.3%; in assay [4], 45.9%; in assay [5], 11.8%; in assay [6] it was 68%. For the same compound, the growth in assay [7] is 67.5%; in assay [8], 26.2%; in [9], -33.3% (active); in assay [10] it was 55.3%; in [11], 80.6%; in assay [12], 58.5%. The growth in [13] was 88.1%; in assay [14] it was 18.3%; in assay [15], 55%; in assay [16], 74.3%; in assay [17] it was -33.6% (active); in assay [18], 14.1%. Also, the growth in [19] is 95.8%; in assay [20], 63.9%.
Regarding `CCN(CC)CC#CCOC(=O)[C@]1(C)CCC[C@]2(C)[C@H]3C[C@H]4C(C(C)C)=C[C@]3(CC[C@H]21)[C@@H]1C(=O)CCC(=O)[C@@H]14`, the growth in [1] was 57.3%; in assay [2], 76.2%; in assay [3], 87.7%; in assay [4] it was 79.2%; in assay [5] it was 59.2%; in assay [6] it was 57%. The growth in [7] was 29.5%; in assay [8] it was 48.1%; in [9], 54.1%; in assay [10] it was 36.2%; in assay [11], 71%; in [12], 18.6%. Besides, the growth was 45.3% in [13]; 69% in assay [14]; 15.3% in assay [15]; 68.9% in assay [16]; 59.6% in [17]; 66.8% in assay [18]. For the same compound, the values for the growth in [19] and in [20] were 56.9% and 51.4%, respectively.
`CC(C)CSc1nc(Nc2ccccc2)c(C#N)c(-c2ccc(F)cc2)n1`: the growth in [1] is 38.7%; in assay [2] it was 6.87% (active); in assay [3], 27.9%; in [4], 7.29% (active); in [5] it was 3.5% (active); in assay [6], -47.6% (active). Also, the growth is 59.1% in assay [7]; 21.4% in assay [8]; -45.6% (active) in assay [9]; 20.3% in assay [10]; 75.9% in assay [11]; 50.7% in assay [12]. Moreover, the growth is -5.57% (active) in [13]; -3.62% (active) in assay [14]; 2.42% (active) in assay [15]; 37.7% in assay [16]; 16.2% in assay [17]; 22.4% in assay [18]. For the same compound, the results for the growth in assay [19] and in assay [20] were 66.2% and 31.6%, respectively.
